# Source: PubChem BioAssay AID602 (SRMLSC, 2007)
# Hit rate of the full screen: of about 85,000 compounds, about 35 (0.04%) were called active.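 The calls were made as follows: active = viability drop by adding the cancer drug above about 55%, with treated viability meeting a 40% cutoff (limit read from the data); inactive = the rest, inconclusive results apart.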 This excerpt belongs to a sample that is enriched for actives.
# Assay: reversal of MRP1-mediated doxorubicin resistance, primary screen, H69AR cells, doxorubicin co-treatment (AID 602);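 as to differential viability (reversal): larger differential means the compound sensitizes cells more to doxorubicin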
# Settings: CellTiter-Glo, 72 h, at 10 µM; for differential viability (reversal): stronger effect = higher value
# [1] = H69AR cells + 2 uM doxorubicin, measured here: viability with 2 uM doxorubicin, stronger effect = lower value
# [2] = H69AR cells, measured here: cytotoxicity without doxorubicin
SMILES,differential viability (reversal) (H69AR cells + 2 uM doxorubicin),viability [1] [%],viability [2] [%]
CC1(C)OC(=O)N2CCc3ccccc3C21C (stereo not drawn),3.59% (inactive),88,91.6
CCOC(=O)c1ccc(COC(=O)CCc2nc(-c3ccccc3)c(-c3ccccc3)o2)cc1,-11.9% (inactive),83.3,71.4
CCn1nccc1C(=O)Nc1ccc(S(=O)(=O)NC23CC4CC(CC(C4)C2)C3)cc1,-7.56% (inactive),84,76.5
COc1ccc(NC(=O)Nc2ccc3nc(C)c(C)nc3c2)cc1,5.42% (inactive),85.3,90.7
Cc1cccc(NC(=O)C2CC(=O)OC23CCCC3)c1 (stereo not drawn),6.22% (inactive),95.5,102
CCOC(=O)/C(C#N)=C\c1c(C)cc(C)c(COC(C)=O)c1C,5.79% (inactive),89.3,95.1
CCN(CC(=O)Nc1ccccc1OC)C(=O)Cn1cnc2ccccc2c1=O,8.46% (inactive),84.2,92.7
O=C(NC1CCCC1)C(c1ccccn1)N(C(=O)c1csnn1)C1CCCC1 (stereo not drawn),0.73% (inactive),80.5,81.2
CCOC(=O)C1=C(C)NC2=C(C(=O)CC(C)(C)C2)C1c1ccsc1 (stereo not drawn),-1.33% (inactive),85.8,84.5
COC(CNC(=O)Cn1ncc2ccsc2c1=O)OC,-2.17% (inactive),103,101
CCCc1nc2scc(-c3ccc(C)cc3)c2c(=O)n1N,-37.7% (inactive),83.8,46.1
COc1ccc(CNC(=O)CCn2cccc2)cc1,-1.19% (inactive),100,98.9
COc1ccc(Cl)cc1C(=O)NCc1cn(C)nc1C,5.94% (inactive),80.2,86.1
CCOc1nc(NCCN2CCOCC2)nc(Nc2ccc(C)cc2)n1,15.7% (inactive),76.1,91.8
COCCn1c(=S)[nH]c2cc(C(=O)NCCc3ccc(OC)c(OC)c3)ccc2c1=O,2.26% (inactive),75.8,78.1
Cc1csc(OCC(=O)Nc2ccc(C)c(C)c2)n1,0.06% (inactive),107,107
CCN(CC)CCNC(=O)CCCCCn1c(=O)[nH]c2cc(C(=O)OC)ccc2c1=O,10.3% (inactive),91.6,102
COc1ccccc1C(c1nnnn1C(C)(C)C)N1CCN(Cc2ccccc2)CC1 (stereo not drawn),9.02% (inactive),76.2,85.2
Cc1cc2nc(C)n(CCCNC(=O)Nc3ccccc3)c2cc1C,7.8% (inactive),83.9,91.7
Cc1ccc(S(=O)(=O)N2CCN(S(=O)(=O)N3CCOCC3)CC2)cc1,3.28% (inactive),89.8,93.1
CCCC1NC(=O)NC(C)=C1C(=O)OCC (stereo not drawn),2.9% (inactive),96.9,99.8
CCCCNC(=O)OC(C)CNC(=O)OC (stereo not drawn),-15% (inactive),111,95.6
COc1ccc(-c2cc(C(=O)NCc3ccco3)no2)cc1OC,7.53% (inactive),92.6,100
Cc1ccc(-n2c(=O)c(C#N)cc3c(=O)n4ccccc4nc32)cc1C,-12.1% (inactive),87.2,75.1
O=S(=O)(NCCc1ccccc1)c1ccccc1,7.78% (inactive),95.5,103
COc1ccc(-c2nnc(SCC(=O)c3ccc4c(c3)OCCO4)o2)cc1,2.52% (inactive),99.1,102

SMILES,differential viability (reversal) (H69AR cells + 2 uM doxorubicin),viability [1] [%],viability [2] [%]
O=c1cc(CN2CCN(c3cccc(Cl)c3)CC2)c2cc3c(cc2o1)CCCC3,36.9% (inactive),82.6,120
O=C(CN1CCCCC1)N1c2ccccc2Sc2ccc(C(F)(F)F)cc21,-4.36% (inactive),91.2,86.8
Cc1ccc(S(=O)(=O)Oc2ccc(/C=N/NC(=O)c3c(Cl)cnn3C)cc2)cc1,-3.21% (inactive),82.4,79.2
Cc1ccc(OCc2nnc(NC(=O)OCC(C)C)s2)cc1,9.33% (inactive),92.3,102
CC(=O)NC1(c2cccc(F)c2)CCN(CC(=O)NC(C)C)CC1,-7.86% (inactive),90.6,82.8
CC(=O)c1cccc(NC(=O)N2CCCC2C(=O)NCCc2ccccc2)c1 (stereo not drawn),1.66% (inactive),89.9,91.5
O=C(CCN1C(=O)c2ccccc2C1=O)Nc1cccc(F)c1,0% (inactive),98.2,98.2
CC1CCN(S(=O)(=O)c2ccc(S(=O)(=O)NCc3ccco3)cc2)CC1,-17.8% (inactive),93.1,75.4
O=C1CC(Sc2ncn[nH]2)C(=O)N1c1ccccc1 (stereo not drawn),9.11% (inactive),87,96.1
Cc1ccc(-n2c(SCC(=O)NCc3ccc4c(c3)OCO4)nnc2-c2cccnc2)c(C)c1,-22.4% (inactive),57.5,35.1
COC(=O)C1=C(C(=O)OC)C2(OC1c1ccc(Br)cc1)C(=O)c1ccccc1C2=O (stereo not drawn),12.1% (inactive),94,106
COC(=O)CCSc1cc([N+](=O)[O-])cc2c1c(C1OCCS1)nn2-c1ccccc1 (stereo not drawn),-2.64% (inactive),101,98.2
CC(C)(C)NC(=O)Cn1c(SCC(=O)Nc2nccs2)nc2ccccc21,7.96% (inactive),84.5,92.5
COC(=O)C1=C(Nc2ccc(C)cc2)C=C(C)C(C(=O)OC)C1c1ccc(F)cc1 (stereo not drawn),-31.5% (inactive),43.6,12.1
Cc1ccc(Nc2nnc(SCc3ccccc3)s2)cc1,25.2% (inactive),73,98.2
CCOc1cc(C(=O)Nc2c(C)ccc3nsnc23)cc(OCC)c1OCC,-5.65% (inactive),84,78.3
CCNc1nc(NC(C)C)nc(OCCOC(=O)c2ccccc2)n1,-9.76% (inactive),93.2,83.5
O=C(Nc1ccc(F)c(Cl)c1)C1CCN(S(=O)(=O)c2cccnc2)CC1,1.44% (inactive),70.3,71.8
CO/N=C(/CS(=O)(=O)c1ccc(Br)cc1)c1ccc(OC)cc1,-26.9% (inactive),58.3,31.4
CCn1c(-c2ccoc2C)n[nH]c1=S,3.26% (inactive),86.2,89.5
CCOC(=O)c1cnc(SCC(=O)Nc2ccccc2C(=O)OC)nc1N,2.9% (inactive),84.2,87.2
COc1ccc(-c2cc(C(F)(F)F)nc(NCc3cccnc3)n2)cc1,1.23% (inactive),91.7,92.9
CCN(CC)S(=O)(=O)c1cc([N+](=O)[O-])ccc1NNC(=O)Nc1ccccc1,0.11% (inactive),89.8,89.9
COc1ccc(C2CC(=O)n3c(nc4ccccc43)S2)cc1OC (stereo not drawn),4.1% (inactive),111,115
O=C(/C=C/NNC(=O)c1cccc(Br)c1)c1ccccc1,-16.9% (inactive),78.5,61.5
COc1ccc(-n2nc(C(=O)NCC(=O)Nc3cccc(C)n3)c3ccccc3c2=O)cc1,-0.23% (inactive),74.5,74.2

SMILES,differential viability (reversal) (H69AR cells + 2 uM doxorubicin),viability [1] [%],viability [2] [%]
CS(=O)(=O)N(CC(O)Cn1c2ccccc2c2ccccc21)c1cccc2ccccc12 (stereo not drawn),-10.3% (inactive),12,1.71
Cc1ccc(N(CC(=O)Nc2cc(C)cc(C)c2)S(=O)(=O)c2cccc3nonc23)cc1,-3.92% (inactive),101,96.6
CCn1c(SCC(=O)c2ccc3ccccc3c2)nnc1-c1cccs1,5.66% (inactive),98.1,104
CC1=CC(C)(C)Nc2ccc(OC(=O)C(Cc3ccccc3)N3C(=O)C4CCCCC4C3=O)cc21 (stereo not drawn),11.8% (inactive),68.5,80.3
O=C(Nc1ccc(Cl)cc1)c1cc2nc(C3CC3)cc(C(F)(F)F)n2n1,10.2% (inactive),69.3,79.5
COCCn1c(C)cc(C2=NNC(=Nc3ccc(F)cc3)SC2)c1C,-17.5% (inactive),106,88.2
CC1(C)CCc2nc(SCc3ccccc3)c(C#N)cc2C1,3.69% (inactive),77.7,81.4
CCOC(=O)Cc1csc(NC(=O)CSc2nnc(-c3cccnc3)n2Cc2ccco2)n1,14.6% (inactive),85.7,100
Cc1cnc(NC(=O)C2CCCC2)s1,-2.44% (inactive),100,97.7
Cc1ccc(SCCC(=O)OCC(=O)Nc2ncc(Cl)cc2Cl)cc1,6.94% (inactive),72.7,79.6
CCOc1ccc(Nc2nc(Cc3nnc(SCC(=O)c4ccc(C)cc4)o3)cs2)cc1,-4.34% (inactive),92.9,88.6
CC(C)C(=O)NC(NC(=S)NC1CCS(=O)(=O)C1)C(Cl)(Cl)Cl (stereo not drawn),6.22% (inactive),95.7,102
COC(=O)c1ccccc1NC(=O)CSc1nnnn1C,-8.64% (inactive),104,95.3
O=C(CCS(=O)(=O)c1cccc2nsnc12)N1CCN(c2ccccc2F)CC1,10.9% (inactive),80,91
O=C(c1cccc(F)c1)N1CCC(O)(c2cccnc2)CC1,5.21% (inactive),82.9,88.1
Cc1cc(C)c(NC(=O)CN2CCOCCOCCOCCOCC2)c(C)c1,8.19% (inactive),89,97.2
COc1ccc(CC(NC(C)=O)C(=O)N2CCN(C(=O)Nc3cccc(Cl)c3)CC2)cc1OC (stereo not drawn),6.8% (inactive),85,91.8
Cc1cccc(S(=O)(=O)CC(=O)Nc2nc(-c3ccccc3)cs2)c1,12.9% (inactive),86.8,99.7
O=S(=O)(Cc1cc(Sc2ccccc2)nc(-c2ccccc2)n1)c1ccccc1,-7.14% (inactive),91.4,84.3
CCSc1ccccc1C(=O)NCc1ccc(OC)cc1,7.76% (inactive),84.9,92.6
CCCC(=O)C1CCN(Cc2ccccc2)CC1,1.73% (inactive),91.3,93
CCC(C)(C)n1nnnc1CN1CCN(c2nc3ccc(C)cc3cc2C#N)CC1,0.16% (inactive),81.3,81.4
CC(C)(C)c1ccc(C(=O)NNC(=O)Cc2ccccc2)cc1,9.15% (inactive),85.9,95
O=S(=O)(Nc1ccc(Oc2ncccn2)c(Cl)c1)c1ccc(F)cc1,4.78% (inactive),88.8,93.6
